Giardia killer: Small Molecules that selectively kill Giardia lamblia: qHTS. Giardia lamblia trophozoite viability. activity change, % at 7.66 µM, hits read low. actives 0.15% (n = 340,000). AID 540267, 2011; in the data active means activity change below about -80%; inconclusive means between about -30% and that limit;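 further: parasites exposed to compound for two days anaerobically before the ATP read; on the % scale 0 is the no-effect control and ±100 the full control effect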
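Each well holds 100 Giardia trophozoites and compound. After two days (48 hrs) at 37 deg C in anaerobic conditions, ATP is quantified by luminescence.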
RORg inh: qHTS for inhibitors of ROR gamma transcriptional activity | Nuclear receptor ROR-gamma (Mus musculus), P51450 | Drosophila S2 Gal4-RORgamma UAS-luciferase reporter, 20 h | Potency, µM (doses to about 53.6 µM), inactives show top-dose activity change, negative = inhibition, actives largely listed as inhibitors | actives 5.4% (n = 310,000) | AID 2551, 2010; further: potency means the concentration at half of the fitted maximal effect; on the % scale 0 is the no-effect control and ±100 the full control effect; nearly all actives have a fitted effect of over 60% in size
Target sequence (P51450 whole entry, looked up, the tested form may be a part): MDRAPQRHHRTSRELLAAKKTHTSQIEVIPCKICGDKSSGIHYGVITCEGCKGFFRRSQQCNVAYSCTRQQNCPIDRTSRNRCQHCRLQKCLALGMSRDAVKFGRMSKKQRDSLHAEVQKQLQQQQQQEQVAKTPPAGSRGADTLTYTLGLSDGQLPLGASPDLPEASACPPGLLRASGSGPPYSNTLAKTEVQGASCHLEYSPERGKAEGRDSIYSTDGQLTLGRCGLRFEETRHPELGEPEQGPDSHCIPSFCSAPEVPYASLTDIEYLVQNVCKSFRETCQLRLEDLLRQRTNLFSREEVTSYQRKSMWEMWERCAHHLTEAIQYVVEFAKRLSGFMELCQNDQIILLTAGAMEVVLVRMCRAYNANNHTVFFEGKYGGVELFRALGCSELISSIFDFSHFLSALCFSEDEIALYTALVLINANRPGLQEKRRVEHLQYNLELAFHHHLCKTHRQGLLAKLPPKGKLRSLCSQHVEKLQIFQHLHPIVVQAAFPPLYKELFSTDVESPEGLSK
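Compounds are pin-transferred onto Drosophila Schneider cells expressing a copper-inducible Gal4–ROR gamma transactivation domain fusion. After 1 hr, copper sulfate is added to 700 uM final; luciferase is read 20 hr later.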
VP16 counter: VP16 counterscreen qHTS for inhibitors of ROR gamma transcriptional activity; Drosophila S2 Gal4-VP16 UAS-luciferase, luminescence, 20 h; Potency, µM (series often up to 53.6 µM), inactives show top-dose activity, negative = inhibition, actives largely listed as inhibitors; actives 3.5% (n = 310,000); AID 2546, 2010;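 further: Gal4-VP16 expression switched on by copper sulfate through the metallothionein promoter; potency means the concentration at half of the fitted maximal effect; on the % scale 0 is the no-effect control and ±100 the full control effect; nearly all actives have a fitted effect of over 50% in size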
Chronic BCR inh: qHTS Assay to Find Inhibitors of Chronic Active B-Cell Receptor Signaling. ABC-DLBCL IkBa-CBG/CBR reporter, luminescence ratio, 4 h. actives 0.05% (n = 340,000). AID 493014, 2011. Potency, µM (highest dose often 46.1 µM), for the others: top-dose activity change, negative = inhibition, actives largely listed as inhibitors; active means well fitted inhibition curve with a large enough effect in the signal ratio, with a control signal flat, not every such curve was filed as active; inconclusive means small, poorly fitted or top-dose-only effect, or effect the other way, or a change in a side signal; the % refers to the signal ratio;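 further: potency means the concentration at half of the fitted maximal effect; plate controls were basal doxycycline-induced cells for no effect and cells given 10 µM MG132 for full effect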
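Doxycycline induced both beetle luciferases in TMD8 lymphoma cells; IKK-driven degradation limits the IkappaBalpha-fused green signal, while red luminescence normalises for cell number and nonspecific effects. Compounds tested up to 46 uM, 4 hrs.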
MCF10A rerep: A quantitative high throughput screen for small molecules that induce DNA re-replication in MCF 10a normal breast cells; MCF 10A DNA re-replication, Hoechst nuclear intensity, 48 h; Potency, µM (series often up to 46.1 µM), inactives show at the highest dose activity, positive = re-replication, hits mostly activators; actives 2.9% (n = 350,000); further: potency means the concentration at half of the fitted maximal effect; % of control where 0% means no effect; nearly all actives have a fitted effect of over 50% in size
SW480 rereplic: A quantitative high throughput screen for small molecules that induce DNA re-replication in SW480 colon adenocarcinoma cells. SW480 DNA re-replication, Hoechst DNA content imaging, 48 h. Potency, µM (top dose mostly 46.1 µM), without a hit: at the highest dose re-replication activation, most hits filed as activators. actives 1.8% (n = 340,000). AID 624297, 2012; further: potency means the concentration at half of the fitted maximal effect; % of control where 0% means no effect; nearly all actives have a fitted effect of over 55% in size
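Cells (250 per well) received 23 nL compound or DMSO by pin tool and were kept 48 hr at 37 C, 5% CO2. Nuclei were then stained with Hoechst for 40 min and scanned for DNA content.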
The depositor's hits bear a star; u = inconclusive; x = no result shown; [ ] = dose if it differs, or a comment. Sampled rows, rich in hits. Any-hit rate of the full collection: about 8.3%. Unless noted, the call rests on the fitted dose curve; in most records, active means well fitted curve in the direction sought with a large enough effect; inconclusive means small, poorly fitted or top-dose-only effect, or another doubt; inactive means no such curve, though single readings can be large; an effect the other way counts as inactive or inconclusive.

SMILES	Giardia killer	RORg inh	VP16 counter	Chronic BCR inh	MCF10A rerep	SW480 rereplic
Cc1cc(C)n(-c2nc3ccccc3c(=O)n2OCC(=O)Nc2c(C)cccc2C)n1	-10	11µM*	u	u	u	2%
Cc1ccc(/C=C/C(=O)N2CC(C)CC(C)C2)o1 (stereo not drawn)	-10	21%	-10%	-23%	23µM*	16µM*
Cc1ccc(C(=O)Cc2nc3ccccc3[nH]2)cc1	-2	u	u	u	0%	19%
O=C(Cn1nc(C(=O)O)c2ccccc2c1=O)Nc1cccc(S(=O)(=O)N2CCCCC2)c1	-11	x	x	-14%	24%	-4%
O=C(CCc1ccccc1)Nc1nnc(-c2ccccn2)o1	14	u	u	4%	-1%	-8%
COCCN(C(=O)CC1C(=O)NCCN1CC(c1ccccc1)c1ccccc1)C(C)C (stereo not drawn)	5	-10%	4%	-4%	-6%	-4%
Cc1cc(-n2c(SCC(=O)Nc3ccc(Br)cc3)nc3n[nH]c(C)c3c2=N)ccc1Cl	-6	u	20µM*	-6%	3.3µM*	18µM*
O=S(=O)(NNc1ccc(Cl)nn1)c1ccc(F)cc1	7	14µM*	u	-2%	-4%	-5%
C=CCn1c(C(c2ccccc2)c2ccccc2)n[nH]c1=S	-12	7.9µM*	7.9µM*	u	1%	1%
COc1cc(OC)cc(-c2nnc(NC(=O)CCS(=O)(=O)c3ccc(F)cc3)o2)c1	12	x	x	-8%	u	u
COC(=O)CCC(=O)Nc1sc(C)c(C)c1C(N)=O	-7	-8%	1%	-1%	-1%	-5%
O=C(O)CCCCCCCCc1cn(Cc2ccc(C(=O)c3ccccc3)cc2)nn1	-4	-3%	0%	u	u	5.8µM*
C=CCC(C)(O)c1ccsc1 (stereo not drawn)	x	-10%	-3%	x	x	x
CC(=NCCCn1ccnc1)c1c(-c2ccccc2)[nH]n(-c2nc3ccccc3s2)c1=O	-14	12%	11%	15%	u	u
C=CCn1c(CNc2ccccc2)nnc1SCC(=O)N/N=C/c1ccc(O)cc1O	-10	-33%	0%	u	16µM*	5%
Cc1ccc2c(c1)C(=O)C(=O)N2CC(=O)OC(C)C	-10	1%	14%	-3%	u	u
CCOC(=O)C1CCN(C(=O)c2cc3cc(Br)ccc3oc2=O)CC1	-12	10%	17%	1%	-4%	5%
Cc1cc(C(=O)N/N=C/c2c(C)nn(-c3ccccc3)c2C)n[nH]1	1	3%	8%	u	3%	-4%
N#Cc1ccc(Cl)cc1NC(=O)COC(=O)c1cccc(S(=O)(=O)N2CCOCC2)c1	18	x	x	-20%	-5%	-5%
CC(C)CNC(=S)NC1CC2CCCC(C1)N2Cc1cccs1 (stereo not drawn)	-9	11µM*	-28%	-5%	-9%	0%
COc1ccc(CCNc2nnc(Sc3nnnn3-c3ccccc3)s2)cc1OC	6	u	9%[0.365 µM]	u	4.6µM*	2.9µM*
CS(=O)(=O)N1CCc2cc(S(=O)(=O)Nc3ccc4c(c3)OCCO4)ccc21	0	u	18µM*	-5%	4%	-5%
COc1ccc(NC(=O)CSc2n[nH]c(=O)n2Cc2ccccc2)cc1Cl	7	6%	2%	-4%	-3%	-2%
O=C(CBr)c1ccc([N+](=O)[O-])c(CS(=O)(=O)c2ccc(Cl)cc2)c1	-25	-15%	-7%	u	u	15%
CCOC(=O)/C=C1/N(C)c2ccccc2C1(C)C	-21	-12%	-4%	-2%	-2%	-6%
SMILES	Giardia killer	RORg inh	VP16 counter	Chronic BCR inh	MCF10A rerep	SW480 rereplic
Cc1ccc(-c2nc(N)sc2-c2ccccc2)cc1C	5	7.9µM*	10µM*	-7%	8.2µM*	-2%
Oc1ccccc1C1CC(c2cccs2)=NC(c2ccc(Cl)cc2)N1 (stereo not drawn)	-8	u	18%	u	4.6µM*	18µM*
COc1cccc(-c2nn(-c3ccccc3)cc2CN(C)Cc2c(C)nc3ccccn23)c1	7	7.1µM*	u	u	11%	3%
COc1ccc(CN2CCN(Cc3ccc(C(F)(F)F)cc3)CC2)cc1	-3	14%	3%	-1%	-2%	-4%
CCC(C)NC(=S)Nc1ccc(F)cc1 (stereo not drawn)	15	10µM*	u	u	9%	-13%
Cc1nn(-c2ccccc2)c(C)c1/C=N/NC(=O)c1cc(-c2ccc(Br)s2)[nH]n1	7	u	-1%[0.365 µM]	7%	4.1µM*	15µM*
Cc1ccc(CNc2ccc(N3CCN(C)CC3=O)cc2)cc1	-13	x	x	1%	0%	2%
O=C(Cn1c(=O)oc2ccccc21)Nc1ccc(F)cc1	-6	4%	0%	u	-14%	-4%
Cc1ccc(C)c(-c2csc(N/N=C/c3ccco3)n2)c1	-12	16µM*	-13%	-3%	u	-61%
C=CCOc1ccc(/C=C/C(=O)OCC(=O)N(C)C2CCS(=O)(=O)C2)cc1 (stereo not drawn)	-4	-8%	10%	-1%	0%	-7%
CCOc1ccc2c(c1)OC(c1ccc(OC)cc1)(C(F)(F)F)NC2=O (stereo not drawn)	-2	58%	-3%	u	2.3µM*	5.2µM*
CC1CCN(C(=S)c2cn(Cc3cccc(F)c3)c3ccccc23)CC1	-19	10µM*	u	0%	3%	u
CCn1ncc(Cl)c1C(=O)NC(=S)Nc1ccccc1Br	2	8.9µM*	8.9µM*	u	17%	0%
CCN(C(=O)Cn1nc(C)n2c(cc3cc(C)ccc32)c1=O)c1ccccc1	23	12%	0%	1%	-2%	1%
CC(C)(C)c1ccc(NC(=O)Nc2ccc3ccccc3n2)cc1	-3	0%	4%	2%	0%	-8%
COc1ccccc1C(=O)O/N=C(\N)c1ccccn1	-3	3.2µM*	u	u	-2%	-7%
O=C(CSc1nnc(C2COc3ccccc3O2)o1)Nc1nccs1 (stereo not drawn)	-14	u	22µM*	u	12%	-5%
Cc1cc(C)c2nc(C)cc(N/N=C/c3ccc(O)cc3)c2c1	-19	u	4.5µM*	u	15µM*	4.1µM*
CCC1=NN(C(=O)Cc2ccc([N+](=O)[O-])cc2)C(O)(C(F)(F)F)C1 (stereo not drawn)	-28	u	10%	u	-1%	3%
CCOc1ccc(NS(=O)(=O)c2ccc(C(=O)NNC(=O)c3ccccc3O)cc2)cc1	26	x	x	16%	u	4%

Assay outcomes from PubChem.
